# According to the supplement of paper PMC6555819:
# What was measured:
# Test in all cases: PBM binding z-score (relative to random genomic background probes); higher = stronger binding; sequences stand for … in GC…GCGATTGACAGCGTAGAATGAAGG
# [1] = test system: FXR:RXRa (NR concentration 270 nM, RXRa partner concentration 90 nM)
# In short: (§1)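 Binding z-scores were set against random background probes. The data came from custom Agilent 4×180K protein-binding microarrays carrying double-stranded probes with 34-nt variable regions, incubated 1 h with ligand-free nuclear receptor dimers. Partner-specific antibodies detected binding, and scanned fluorescence was regression-normalized.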
# [2] = test system: LXRa:RXRa (NR concentration 270 nM, RXRa partner concentration 90 nM)
# In short: as §1
# [3] = test system: LXRa homodimer (NR concentration 270 nM)
# In short: as §1
# [4] = test system: LXRb:RXRa (NR concentration 270 nM, RXRa partner concentration 90 nM)
# In short: as §1
# [5] = test system: LXRb homodimer (NR concentration 270 nM)
# In short: as §1
# [6] = test system: PPARa:RXRa (NR concentration 270 nM, RXRa partner concentration 90 nM)
# In short: as §1
# [7] = test system: PPARg:RXRa (NR concentration 180 nM, RXRa partner concentration 90 nM)
# In short: as §1
# [8] = test system: PPARg:RXRa 270nM:90nM, anti-RXR (NR concentration 270 nM, RXRa partner concentration 90 nM)
# In short: as §1
# [9] = test system: PPARg:RXRa 30nM:10nM, anti-RXR (NR concentration 30 nM, RXRa partner concentration 10 nM)
# In short: as §1
# [10] = test system: PPARg:RXRa 90nM:30nM, anti-RXR (NR concentration 90 nM, RXRa partner concentration 30 nM)
# In short: as §1
# [11] = test system: PPARg:RXRa DBDmut IVT, anti-RXR (DBD mutation: RXRa K156A/R161A, NR concentration 270 nM, RXRa partner concentration 90 nM)
# In short: as §1
# [12] = test system: PPARg:RXRa IVT, anti-PPARg (NR concentration 270 nM, RXRa partner concentration 90 nM)
# In short: as §1
# [13] = test system: PPARg DBDmut:RXRa IVT, anti-PPARg (DBD mutation: PPARg1 K132A/R137A, NR concentration 270 nM, RXRa partner concentration 90 nM)
# In short: as §1
# [14] = test system: PPARg DBDmut IVT, anti-PPARg (DBD mutation: PPARg1 K132A/R137A, NR concentration 270 nM)
# In short: as §1
# [15] = test system: PPARg homodimer (NR concentration 180 nM)
# In short: as §1
# [16] = test system: PXR:RXRa (NR concentration 270 nM, RXRa partner concentration 90 nM)
# In short: as §1
# [17] = test system: PXR homodimer (NR concentration 270 nM)
# In short: as §1
# [18] = test system: RARa:RXR (NR concentration 270 nM, RXRa partner concentration 90 nM)
# In short: as §1
# [19] = test system: RARa homodimer (NR concentration 270 nM)
# In short: as §1
# [20] = test system: RARb:RXRa (NR concentration 270 nM, RXRa partner concentration 90 nM)
# In short: as §1
Sequence,PBM binding z-score [1],PBM binding z-score [2],PBM binding z-score [3],PBM binding z-score [4],PBM binding z-score [5],PBM binding z-score [6],PBM binding z-score [7],PBM binding z-score [8],PBM binding z-score [9],PBM binding z-score [10],PBM binding z-score [11],PBM binding z-score [12],PBM binding z-score [13],PBM binding z-score [14],PBM binding z-score [15],PBM binding z-score [16],PBM binding z-score [17],PBM binding z-score [18],PBM binding z-score [19],PBM binding z-score [20]
ATACCAAGGCGATCGTGAGGTCGTTGATACTAAC,0.659,0.195,0.46,0.571,-0.375,0.703,0.16,-0.337,-0.383,-0.191,-0.138,-0.0368,-0.877,-0.313,-0.138,1.3,0.728,1.12,0.128,0.341
ATCTGTAGGTAACAAGTTCAGTGAAAGAGAGGAC,0.84,0.812,0.628,0.805,0.615,1.59,1.51,2.08,0.821,1.57,2.85,2.64,1.31,0.975,1.16,1.58,0.906,1.16,0.818,1.63
GGAACGTGGGCAAGTTGATAGCAGAGTTTGATGG,-0.957,-0.763,-0.666,-0.678,-0.982,-0.579,0.382,-0.458,-0.337,-0.422,0.19,-0.544,-0.762,-0.713,-0.313,-0.46,0.121,-0.634,-0.639,-0.191
TCATATAGGCAAAGGTGAAAGTCGAACGATATGA,0.772,1.05,-0.253,1.07,-0.302,2.98,3.35,4.39,3.88,4.56,2.2,2.33,0.797,0.292,0.811,1.04,0.14,2.02,0.326,1.74
CCGTCTGGGGCAAGGTTACCATAACGCACAGCCA,0.304,0.595,-0.295,0.486,-1.06,1.47,1.66,2.36,0.376,1.93,1.75,2.43,-0.591,-1.54,0.46,0.036,-0.461,0.632,0.0974,1.72
TCTTGTAGATCAATAGAGGTTAAGAAAGTGCGCT,0.723,3.4,0.589,1.83,-0.158,1.8,-0.124,1.46,2.83,2.18,1.96,1.06,0.946,0.475,0.36,2.86,0.0612,1.67,-0.172,0.91
CTACCAAGGTTAACAAGGTCGTTGATTACTATTC,2.61,3.3,1.09,2.89,0.472,3.28,1.03,1.76,0.841,1.46,1.98,1.78,0.186,0.431,1.25,4.32,8.81,3.19,0.369,2.81
CGTCCAAGGTCAGAGAGTTCAGTGAATGCCGAGT,5.22,4.79,3.36,3,-0.278,3.89,2.14,2.83,0.445,1.82,2.97,2.07,-0.209,-1.29,2.85,6.75,14.2,4.08,1.32,4.78
ATACCAAGGTGATCGTGAGGTCGTCGATACTAAC,1.46,1.08,0.311,0.992,-0.191,1.75,0.672,0.691,0.0309,0.54,0.722,1.25,0.727,0.964,0.798,2.36,0.524,1.84,0.592,1.3
ATCTCTAGGTAAAGTTAAGTGAAAGATCGATAGA,0.787,0.68,0.216,0.185,0.709,0.332,0.903,1.19,0.64,1.04,2.61,1.99,0.949,2.08,0.251,-0.00139,0.451,0.249,0.961,0.312
GCTGCTAGATCAGGTTGGTCAGCTAACGGGTACG,-0.615,-0.876,-0.323,-0.953,-0.822,-1.19,-0.285,-1.02,-0.624,-0.926,-0.422,-0.787,-0.302,-0.87,-0.314,-0.686,-0.557,-0.344,-1.48,-0.392
CGTCCAAGGTCATAGGAGGTAAGTGAAGACAGAT,7.22,5.32,0.86,3.76,0.57,5.49,4.65,4.94,1.76,3.49,2.54,3.38,0.738,0.602,2.39,4.29,1.22,3.98,1.57,4.88
CTACCAAGGTGAACAAGGTCATTGATTACTATTC,3.73,3.77,2.33,3.63,-0.00581,3.92,2.24,2.85,0.479,1.65,3.07,4.07,0.536,0.17,2.29,4.92,6.61,4.44,1.19,3.53
CGTCCAAGGTCGATGCTAGGTCAGTGAAAGCATT,1.61,1.91,-0.14,1.33,-0.866,1.81,-0.125,0.529,-0.65,-0.0604,0.324,0.816,-0.113,-0.767,1.54,2.04,0.704,2.49,-0.458,2.92
